# The campaign covered roughly 4,400 compounds. About 390 (8.9%) showed an effect of 50% or more. The sample holds strong results, similar compounds and a random draw of the others, so the mix is not that of the screen.
# Test system: Trypanosoma brucei
# Assay: DNDI: Inhibition of Human African Trypanosomiasis, SBRI 427, in vitro at 2 ug.mL-1
# Assay type: functional
row,Compound,% inhibition [%]
1,Cc1ccccc1-c1nc(CN(CCN(C)C)Cc2ccccc2)co1,54
2,CCOc1cccc(-c2nc(CN3CCCN(C)CC3)co2)c1,2
3,COCC(C)N/C(=N\O)c1ccc(Oc2ccc(Cl)cc2)nc1 (stereo unspecified),31
4,COC(=O)C1CCN(Cc2coc(-c3cccc(F)c3)n2)CC1,6
5,COCCN(/C(=N\O)c1ccnc(Oc2ccc(Cl)cc2)c1)C(C)C,28
6,COc1ccc(CCN(C)Cc2coc(-c3ccc(F)cc3)n2)cc1OC,-7
7,COc1cccc(-c2nc(CNc3ccc(C(C)=O)cc3)co2)c1,18
8,COc1cccc(Oc2ccc(/C(=N/O)NC3CCCCC3)cn2)c1,98
9,CC1CCC(N/C(=N\O)c2cccnc2OCC(C)(C)C)CC1 (stereo unspecified),5
10,Cc1ccc(/C(=N/O)N(C)C2CCCCC2)c(Oc2cccc(F)c2)n1,10
11,c1coc(-c2nc(CNC3CCc4ccccc43)co2)c1 (stereo unspecified),17
12,CCOc1cccc(-c2nc(CN(CCC#N)C3CCCCC3)co2)c1,18
13,CC(C)COc1ncccc1/C(=N/O)NCC1CCCO1 (stereo unspecified),6
14,CSc1ccc(Oc2ccc(/C(=N/O)NCc3ccccc3F)cn2)cc1,95
15,Cc1cn(Cc2coc(-c3ccccc3Br)n2)c(C)n1,25
16,CCc1ccc(Oc2ncccc2/C(=N/O)NCCOC)cc1,86
17,CCOc1ccc(-c2nc(CN3CC(C)OC(C)C3)co2)cc1 (stereo unspecified),-8
18,Fc1cccc(-c2nc(CN3CCN(c4cccc(Cl)c4)CC3)co2)c1,17
19,Brc1ccccc1-c1nc(CNCCC2=CCCCC2)co1,-2
20,CN(Cc1cccnc1)Cc1coc(-c2cccc(F)c2)n1,-1
21,CC1CC(C)CN(/C(=N\O)c2cccnc2Oc2c(F)cccc2F)C1 (stereo unspecified),28
22,COCCN/C(=N\O)c1cccnc1Oc1c(F)cccc1F,65

row,Compound,% inhibition [%]
1,CN(CCCNCc1coc(-c2ccc(C(F)(F)F)cc2)n1)c1ccccc1,-7
2,Cc1cc(C)cc(Oc2ccc(/C(=N/O)N3CCN(c4ccccc4)CC3)cn2)c1,9
3,Cc1ccc(/C(=N/O)N2C(C)CCC2C)c(OCc2ccccc2C)n1 (stereo unspecified),21
4,COc1ccc(OC)c(NCc2coc(-c3ccccc3C)n2)c1,8
5,C=CCc1ccc(Oc2cc(/C(=N/O)NCc3ccncc3)ccn2)c(OC)c1,23
6,Cc1ccc(Oc2ncccc2/C(=N/O)NCc2ccccc2)c2c1CCC2,99
7,CCCN(Cc1coc(-c2cccc(F)c2)n1)CC1CC1,17
8,CCCC(C)NCc1coc(-c2ccc(F)cc2)n1 (stereo unspecified),-16
9,O/N=C(\NCc1ccccc1)c1cccnc1OCc1ccccc1F,37
10,CC(C)c1nccn1Cc1coc(-c2ccc(OC(F)(F)F)cc2)n1,56
11,c1ccc2c(-c3nc(CN4CCC5(CC4)OCCO5)co3)cccc2c1,1
12,COc1ccc(Oc2ncccc2/C(=N/O)N2CCN(C3CCCC3)CC2)cc1,-12
13,CCN(/C(=N\O)c1ccnc(Oc2ccc(Cl)cc2)c1)C(C)C,74
14,Clc1ccc(-c2nc(Cn3cnc(-c4ccccc4)c3)co2)c(Cl)c1,7
15,COc1ccc(-c2nc(CNc3cc(C(C)(C)C)nn3C)co2)cc1,7
16,COc1cc(CN(C)Cc2coc(-c3cccc4ccccc34)n2)cc(OC)c1OC,-3
17,Cc1ccc(/C(=N/O)NC2CCCC2)c(OCC2CCCCC2)n1,12
18,C=CCN1CCN(/C(=N\O)c2ccc(C)nc2OCc2cccc(F)c2)CC1,3
19,O/N=C(\NCc1ccncc1)c1cccnc1OCc1ccccc1F,-12
20,CC1C=CC(C)N1Cc1coc(-c2ccccc2Cl)n1 (stereo unspecified),0
21,Cc1nccn1/C(=N\O)c1ccnc(Oc2ccc(Cl)cc2)c1,5
22,Cc1ccc(/C(=N/O)NC2CCC(C)CC2)c(Oc2ccc3oc4ccccc4c3c2)n1 (stereo unspecified),3

row,Compound,% inhibition [%]
1,C[C@@H]1C(NCc2coc(-c3cccc(F)c3)n2)C[C@H]2C[C@@H]1C2(C)C (stereo partly specified),90
2,CSc1ccc(Oc2nc(C)ccc2/C(=N/O)N(C)c2ccccc2)cc1C,5
3,CC(C)COc1ncccc1/C(=N/O)NC1CCN(Cc2ccccc2)C1 (stereo unspecified),-2
4,COC(=O)C1CCN(/C(=N\O)c2cccnc2Oc2cccc3ccccc23)CC1,9
5,O/N=C(/c1cccnc1OCc1ccccc1F)n1ccnc1,-10
6,CC(C)COc1ncccc1/C(=N/O)N1CCN(c2ccc(F)cc2)CC1,0
7,C=CCN(CC=C)Cc1coc(-c2cccs2)n1,-3
8,O/N=C(\NCc1cccnc1)c1cccnc1OCC1CCCCC1,6
9,CCC(CC)N/C(=N\O)c1ccc(Oc2cc(Cl)ccc2Cl)nc1,84
10,Cc1ccc(/C(=N/O)N2CCCC2)c(OCc2ccccc2C)n1,10
11,COCC(C)N/C(=N\O)c1cccnc1Oc1ccccc1OCc1ccccc1 (stereo unspecified),-7
12,O/N=C(\NCc1c(F)cccc1F)c1ccnc(Oc2ccc(Cl)cc2)c1,12
13,Cc1cc(C)cc(Oc2nc(C)ccc2/C(=N/O)Nc2ccc(C(C)C)cc2)c1,0
14,COc1ccc(Oc2ncccc2/C(=N/O)NC2CCCC2)cc1,99
15,Fc1ccc(N2CCN(Cc3coc(-c4ccccc4Br)n3)CC2)cc1,-6
16,CN(CCc1ccccc1)Cc1coc(-c2ccc(Cl)cc2Cl)n1,11
17,CN(Cc1coc(-c2ccccc2Cl)n1)C1CCN(Cc2ccccc2)C1 (stereo unspecified),-15
18,O/N=C(\NCc1ccccn1)c1cccnc1Oc1ccc(F)cc1Cl,20
19,COc1ccccc1CN/C(=N\O)c1ccc(C)nc1Oc1ccc(C)cc1OC,11
20,COc1ccc(N2CCN(Cc3coc(-c4ccc(F)cc4)n3)CC2)cc1,-1
21,Cc1ccc(/C(=N/O)N2CC=CC2)c(Oc2cccc3ccc(C)nc23)n1,28
22,CCOc1ccccc1CN/C(=N\O)c1cccnc1OCc1ccccc1F,55

row,Compound,% inhibition [%]
1,COC(CN(C)Cc1coc(-c2ccc(Br)cc2)n1)OC,4
2,COc1cccc(-c2nc(Cn3nc(N)cc3C)co2)c1,18
3,CCc1ccc(Oc2ncccc2/C(=N/O)NC(C)COC)cc1 (stereo unspecified),87
4,Cc1cc(N)nn1Cc1coc(-c2ccc(F)cc2)n1,12
5,COc1ccc(CN/C(=N\O)c2ccc(Oc3cccc(OC)c3)nc2)cc1,10
6,CC(C)N/C(=N\O)c1cccnc1Oc1ccccc1OCc1ccccc1,-14
7,CCOc1ccccc1-c1nc(CNC2CCN(Cc3ccccc3)C2)co1 (stereo unspecified),6
8,Cc1ccccc1-c1nc(CN2CC(C)CC(C)C2)co1 (stereo unspecified),6
9,CSc1ccccc1Oc1ncccc1/C(=N/O)NC1CCCC1,99
10,CCOc1cccc(-c2nc(Cn3ccnc3CC)co2)c1,-10
11,Cc1ccc(Oc2ncccc2/C(=N/O)NCc2cc(F)ccc2F)c2c1CCC2,28
12,C=CCN1CCN(/C(=N\O)c2cccnc2Oc2ccc(Cl)cc2)CC1,7
13,CSc1ccccc1Oc1ncccc1/C(=N/O)N1CCN(c2ccc(F)cc2)CC1,19
14,CC1CC(NCc2coc(-c3ccc(C(F)(F)F)cc3)n2)CC(C)(C)C1 (stereo unspecified),98
15,CCCC1=NCCN1Cc1coc(-c2cccc(OCC)c2)n1,2
16,Cc1cc(C)cc(CN/C(=N\O)c2ccnc(Oc3cccc4ccc(C)nc34)c2)c1,18
17,CCC(CC)N/C(=N\O)c1cccnc1Oc1ccc(C)c2c1CCC2,99
18,O/N=C(\NCc1ccccc1)c1ccnc(Oc2ccc(F)c(Cl)c2)c1,24
19,CCC(CC)N/C(=N\O)c1ccc(C)nc1Oc1ccc(C)cc1,70
20,COCC(C)N/C(=N\O)c1ccc(C)nc1OCc1ccccc1C (stereo unspecified),8
21,Cc1ccc(/C(=N/O)NCC2CCCCC2)c(Oc2cc(Cl)ccc2Cl)n1,51
22,Cc1ccccc1-c1nc(CN(C)Cc2ccco2)co1,2

row,Compound,% inhibition [%]
1,COC(=O)C1CCN(Cc2coc(-c3ccc(O)cc3)n2)CC1,-3
2,CCN(Cc1ccncc1)Cc1coc(-c2cccc3ccccc23)n1,27
3,CN(CCC#N)Cc1coc(-c2cccc3ccccc23)n1,7
4,CCCN/C(=N\O)c1cccnc1Oc1ccc(C)c2c1CCC2,42
5,CCOc1ccccc1CN/C(=N\O)c1cccnc1Oc1ccc2oc3ccccc3c2c1,14
6,CCOC(=O)C1CCCCN1Cc1coc(-c2ccccc2C)n1 (stereo unspecified),1
7,Cc1cc(C)cc(CN/C(=N\O)c2cccnc2Oc2ccc(C)c3c2CCC3)c1,69
8,COc1ccc(-c2nc(CN3CCN(c4ccc(C(C)=O)cc4)CC3)co2)cc1,4
9,CC1=NCCN1/C(=N\O)c1cccnc1Oc1cccc(C(F)(F)F)c1,2
10,CCC(CC)NCc1coc(-c2ccc(OC)cc2)n1,-11
11,Fc1cccc(-c2nc(CNCc3ccc(OC(F)(F)F)cc3)co2)c1,7
12,Cc1cc(C)cc(Oc2ccc(/C(=N/O)NC3CCc4ccccc43)cn2)c1 (stereo unspecified),12
13,CCOc1ccccc1CN/C(=N\O)c1cccnc1Oc1cc(C)cc(C(C)C)c1,-4
14,Clc1ccccc1-c1nc(CNC(Cc2ccccc2)c2ccccc2)co1 (stereo unspecified),-20
15,COCCN/C(=N\O)c1cccnc1Oc1ccc(C(C)C)cc1,97
16,O/N=C(\NCc1cccs1)c1cccnc1Oc1cccc(C(F)(F)F)c1,-12
17,N/C(=N\O)c1cccnc1OCc1ccccc1,9
18,CC(C)c1ccc(Oc2ncccc2/C(=N/O)NC2CCc3ccccc32)cc1 (stereo unspecified),100

# From ChEMBL document CHEMBL1857833, “Screening and optimization of specific chemical series against human African Trypanosomiasis (HAT)”
